Laboratory results as given in the antibiotic and cytotoxicity screens of Wong et al. (2023).
About 500 (1.3%) of roughly 39,000 compounds were called active. The sample holds actives, similar compounds and a random draw of the others, so the mix is not that of the screen.

Tested on: S. aureus RN4220
Experiment: growth inhibition call (relative growth <= 0.2)
Settings: 50 µM

| SMILES | growth inhibition call |
| --- | --- |
| CCn1cc(C(=O)O)c(=O)c2cnc(N3CCCC3)nc21 | inactive |
| CC(C)NC(=O)N(C)C[C@@H]1Oc2cc(C#Cc3ccc(F)cc3)ccc2S(=O)(=O)N([C@H](C)CO)C[C@H]1C | inactive |
| COC1C(O)CC(=O)OC(C)CC=CC=CC(O)C(C)CC(CC=O)C1OC1OC(C)C(OC2CC(C)(O)C(OC(=O)CC(C)C)C(C)O2)C(N(C)C)C1O (centres undefined) [KITASAMYCINS [A1 shown]] | active |
| C[C@@H]1CCCCO[C@@H](CN(C)C(=O)Nc2ccc(C(F)(F)F)cc2)[C@H](C)CN([C@H](C)CO)C(=O)c2cc(N(C)C)ccc2O1 | inactive |
| C[C@H](CO)N1C[C@H](C)[C@H](CN(C)C(=O)Cc2ccccc2)OCCCC[C@H](C)Oc2ccc(NS(=O)(=O)c3ccc(F)cc3)cc2C1=O | inactive |
| C=C1C[C@]23CC[C@@H]4[C@@](C)(CCC[C@@]4(C)C(=O)O)[C@H]2CC[C@H]1C3 | active |
| CN(C)C1C(O)=C(C(N)=O)C(=O)C2(O)C(O)=C3C(=O)c4c(O)cccc4C(C)(O)C3CC12.Cl (centres undefined) | inactive |
| O=C(C[C@@H]1CC[C@H]2[C@@H](COC[C@H](O)CN2C(=O)Nc2cccc(F)c2)O1)NCc1ccccc1Cl | inactive |
| Cl.Nc1ccn(C2OC(CO)C(O)C2(F)F)c(=O)n1 (centres undefined) | active |
| COc1ccc(S(=O)(=O)Nc2cccc3c2O[C@@H](CN(C)C(=O)NC(C)C)[C@@H](C)CN([C@@H](C)CO)C3=O)cc1 | inactive |
| Cc1noc(C)c1NC(=O)Nc1ccc2c(c1)CC(=O)N([C@@H](C)CO)C[C@@H](C)[C@@H](CN(C)S(C)(=O)=O)O2 | inactive |
| Cc1noc(C)c1S(=O)(=O)Nc1ccc2c(c1)C(=O)N([C@H](C)CO)C[C@H](C)[C@H](CN(C)Cc1ccccc1)OCCCC[C@@H](C)O2 | inactive |
| C=CC1=C(C(=O)O)N2C(=O)C(NC(=O)C(=NO)c3csc(N)n3)C2SC1 (centres undefined) | active |
| COc1ccc2c3c([nH]c2c1)[C@@H](CO)N(C[C@]13CN(CC2CCCCC2)C1)C(=O)Nc1cccc(c1)F | inactive |
| COc1cc([C@@H]2c3cc4c(cc3[C@@H](O[C@@H]3O[C@@H]5CO[C@@H](C)O[C@H]5[C@H](O)[C@H]3O)[C@@H]3COC(=O)[C@@H]23)OCO4)cc(OC)c1O | inactive |
| CC(C)NC(=O)Nc1ccc2c(c1)C(=O)N([C@H](C)CO)C[C@@H](C)[C@@H](CN(C)C(=O)Nc1ccc(C(F)(F)F)cc1)OCCCC[C@@H](C)O2 | inactive |
| COc1ccc(S(=O)(=O)Nc2ccc3c(c2)CC(=O)N([C@H](C)CO)C[C@H](C)[C@@H](CN(C)S(=O)(=O)c2cn(C)cn2)O3)cc1 | inactive |
| CC(C)NC(=O)Nc1ccc2c(c1)CC(=O)N([C@H](C)CO)C[C@@H](C)[C@@H](CN(C)C(=O)NC1CCCCC1)O2 | inactive |
| C[C@H](CO)N1C[C@H](C)[C@H](CN(C)C(=O)Nc2ccc(C(F)(F)F)cc2)Oc2c(NC(=O)Nc3ccc4c(c3)OCO4)cccc2C1=O | inactive |
| C[C@H](CO)N1C[C@H](C)[C@@H](CN(C)Cc2ccc(Cl)c(Cl)c2)Oc2ccc(NC(=O)C3CCCCC3)cc2CC1=O | inactive |

| SMILES | growth inhibition call |
| --- | --- |
| Cc1noc(C)c1S(=O)(=O)N(C)C[C@@H]1Oc2ccc(NC(=O)C3CC3)cc2CC(=O)N([C@@H](C)CO)C[C@@H]1C | inactive |
| O=C(N[C@H](c1ccc(F)cc1)c1ccc2ccccc2n1)C1CCN(Cc2ccc3ccccc3n2)CC1 | inactive |
| C[C@H]1CN([C@@H](C)CO)C(=O)c2cccc(NC(=O)c3cnccn3)c2O[C@@H]1CN(C)Cc1ccncc1 | inactive |
| CC1COc2c(N3CCN(C)CC3)c(F)cc3c(=O)c(C(=O)O)cn1c23 (centres undefined) | active |
| CCn1cc(C(=O)O)c(=O)c2cc(F)c(N3CCNC(C)C3)c(F)c21.Cl (centres undefined) | active |
| CCC(=C(c1ccccc1)c1ccc(OCCN(C)C)cc1)c1ccccc1.O=C(O)CC(O)(CC(=O)O)C(=O)O | active |
| C[C@@H]1CN([C@@H](C)CO)S(=O)(=O)c2ccc(C#Cc3ccc(F)cc3)cc2O[C@H]1CN(C)C(=O)CN(C)C | inactive |
| COc1ccc2c3c([nH]c2c1)[C@H](CO)N(Cc1ccc(cc1)Cl)C[C@]13CCN(CCc2ccccc2)CC1 | inactive |
| CC(N)O.Cc1cc(CC(C)CC(C)(C)C)n(O)c(=O)c1 (centres undefined) | active |
| C[C@@]1(F)[C@H](O)[C@@H](CO)O[C@H]1n1ccc(N)nc1=O | inactive |
| Cc1ccc(S(=O)(=O)Nc2cccc3c2O[C@H](CN(C)Cc2ccc(C(F)(F)F)cc2)[C@H](C)CN([C@@H](C)CO)C3=O)cc1 | inactive |
| CC(=O)C1CCC2C3CC=C4CC(OC(=O)CCC(=O)O)CCC4(C)C3CCC12C (centres undefined) | inactive |
| C[C@@H]1CN([C@@H](C)CO)C(=O)c2cccc(NC(=O)Nc3ccc4c(c3)OCO4)c2O[C@@H]1CN(C)S(C)(=O)=O | inactive |
| CO[C@@]12[C@@H]3N[C@@H]3CN1C1=C(C(=O)C(N)=C(C)C1=O)[C@@H]2COC(N)=O | active |
| Cc1noc(C)c1S(=O)(=O)N(C)C[C@@H]1Oc2ccc(NS(=O)(=O)c3ccc(Cl)cc3)cc2CC(=O)N([C@H](C)CO)C[C@H]1C | inactive |
| C[C@H]1CN([C@@H](C)CO)C(=O)c2cccc(NC(=O)Nc3ccc(C(F)(F)F)cc3)c2O[C@H]1CN(C)C(=O)Nc1ccc(F)cc1 | inactive |
| O=C(C[C@@H]1CC[C@@H]2[C@H](COC[C@H](O)CN2S(=O)(=O)c2ccccc2)O1)N1CCOCC1 | inactive |
| NC(=O)c1cc[n+](CC2=C(C(=O)[O-])N3C(=O)C(NC(=O)Cc4cccs4)C3SC2)cc1 (centres undefined) | active |
| O=C(C[C@H]1CC[C@H]2[C@@H](COC[C@H](O)CN2C(=O)Nc2ccc(Cl)c(Cl)c2)O1)NCc1ccc(Cl)c(Cl)c1 | inactive |
